In the library only some 1.1% were active in any assay of this set; here they are far more common.
Mtb betalactam = beta-lactam sensitization of Mtb H37Rv | inhibition, % at 25 µM | 330,000 compounds, 0.27% hits | M. tuberculosis H37Rv growth with meropenem, percent inhibition;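 also: growth measured after seven days incubation then overnight dye step; 0% = bacteria only wells and 100% = bacteria with antibiotic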
BioA inh = blocks M. tuberculosis BioA enzyme activity. 360,000 compounds, 0.096% hits. AID 602481. inhibition, % at 9.99 µM. purified M. tuberculosis BioA enzyme, plate reader; in the data active = inhibition above about 40%
BJeLR viability = BJeLR cell viability loss. BJeLR (HRASV12) viability, CellTiter-Glo ATP luminescence, 48 h. inhibition, % (concentration not given with the values). 300,000 compounds, 0.17% hits. AID 1554; in the data active = inhibition above about 50%
Yp Topo-I inh = blocks Yersinia pestis topoisomerase I activity; 360,000 compounds, 0.064% hits; activity, % at 10 µM; AID 504884; Y. pestis Topo-I cleavage product accumulation, plate reader; in the data active = activity above about 50%, passing the limit was not always enough
CCHF vOTU inh = CCHFV vOTU protease inhibition. Pep-AMC fluorescence. 370,000 compounds, 0.55% hits. inhibition, % at 11.5 µM; in the data active = inhibition above about 30%; also: 0% = vehicle wells with enzyme and 100% = no enzyme wells
RecA splice inh = blocks M. tuberculosis RecA intein splicing | 290,000 compounds, 0.75% hits | cell-free RecA intein splicing, fluorescence | inhibition, % (test concentration not listed) | AID 2221; in the data active = inhibition above about 30%;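 also: 0% = vehicle wells and 100% = reference inhibitor control wells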
Target sequence (P9WHJ3 whole entry, looked up, canonical isoform): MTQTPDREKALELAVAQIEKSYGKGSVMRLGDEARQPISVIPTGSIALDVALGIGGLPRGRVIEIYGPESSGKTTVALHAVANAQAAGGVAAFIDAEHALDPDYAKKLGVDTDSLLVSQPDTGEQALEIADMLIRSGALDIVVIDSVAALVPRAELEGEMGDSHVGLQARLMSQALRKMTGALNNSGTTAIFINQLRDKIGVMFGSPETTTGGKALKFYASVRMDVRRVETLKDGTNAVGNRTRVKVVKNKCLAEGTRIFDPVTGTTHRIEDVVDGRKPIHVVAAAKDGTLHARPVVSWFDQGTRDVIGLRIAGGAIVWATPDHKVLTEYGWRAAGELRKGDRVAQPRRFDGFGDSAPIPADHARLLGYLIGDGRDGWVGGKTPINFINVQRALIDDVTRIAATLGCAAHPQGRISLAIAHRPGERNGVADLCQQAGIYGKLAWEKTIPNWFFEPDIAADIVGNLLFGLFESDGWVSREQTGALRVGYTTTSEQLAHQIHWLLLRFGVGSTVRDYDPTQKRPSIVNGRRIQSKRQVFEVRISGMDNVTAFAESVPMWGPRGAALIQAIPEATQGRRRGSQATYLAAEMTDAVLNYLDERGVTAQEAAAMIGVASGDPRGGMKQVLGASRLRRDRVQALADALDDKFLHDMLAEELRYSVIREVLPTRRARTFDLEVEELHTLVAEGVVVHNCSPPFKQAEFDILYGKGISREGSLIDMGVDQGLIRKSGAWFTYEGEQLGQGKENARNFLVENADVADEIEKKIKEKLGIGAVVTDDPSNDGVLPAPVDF
GFP chromophore = counter-screen GFP chromophore formation inhibition; 2,100 compounds, 83% hits; cell-free GFP chromophore formation, fluorescence; EC50, µM; shares compounds with RecA splice inh
Starred values were filed as active, the others as inactive. Unless noted, no rule for the calls is given here.

Cc1noc(C)c1NC(=O)N(C)C[C@@H]1Oc2ccc(NC(=O)Nc3ccccc3)cc2C(=O)N([C@H](C)CO)C[C@@H]1C was read as BioA inh -1.
`C[C@H]1CN([C@@H](C)CO)C(=O)c2cccc(NC(=O)C3CCOCC3)c2O[C@H]1CN(C)Cc1ccc(C(=O)O)cc1` gave BioA inh -2.
Cc1noc(C)c1S(=O)(=O)Nc1ccc2c(c1)C(=O)N([C@@H](C)CO)C[C@@H](C)[C@@H](CN(C)C(=O)c1ccncc1)OCCCC[C@@H](C)O2 was read as BioA inh 0.
For O=C(CCl)N(c1ccccc1)c1c[nH]c2ccccc12 the results were Mtb betalactam 100, BJeLR viability -11, Yp Topo-I inh 4, CCHF vOTU inh 1, RecA splice inh 82* and GFP chromophore 8.3*.
COc1ccc2[nH]c(CN3CCC(CO)(CCOc4ccccc4)CC3)c(C)c2c1 was read as Mtb betalactam 70, BioA inh -1, BJeLR viability -2, Yp Topo-I inh 7, CCHF vOTU inh -5, RecA splice inh 40* and GFP chromophore >38.
Screening C[C@@H]1CN([C@H](C)CO)C(=O)c2cc(C3=CCCCC3)cnc2O[C@H]1CN(C)C(=O)Cc1cccnc1 returned BioA inh 4.
O=[N+]([O-])C(/C=C(/Cl)[N+](=O)[O-])=C(N1CCCCC1)N1CCCCC1 was read as Mtb betalactam inconclusive, BJeLR viability -12, Yp Topo-I inh 2, CCHF vOTU inh -9, RecA splice inh 49* and GFP chromophore 20*.
For CCN1CCN(c2c(Cl)cccc2NC(=O)c2ccc3c(c2)OCCO3)CC1 the results were Mtb betalactam -7, BioA inh 0, BJeLR viability -1, Yp Topo-I inh 6, CCHF vOTU inh 3, RecA splice inh 31* and GFP chromophore >38.
Screening CN1CCc2c(sc3c2c(=O)n(-c2ccccc2)c2nnc(SCc4ccc(F)cc4)n32)C1 returned Yp Topo-I inh 7 and CCHF vOTU inh -3.
`C[C@@H]1CN([C@H](C)CO)C(=O)c2cc(C#CCc3ccccc3)cnc2O[C@H]1CN(C)Cc1cccnc1` gave BioA inh 5.
Screening Cc1cccc(C2=CC(=O)CC(C)(C)C2=O)c1 returned CCHF vOTU inh 4.
CC(=O)NC(c1ccccc1)c1cccnc1 (stereo unspecified) was read as Mtb betalactam -16, BioA inh -2, BJeLR viability 2, Yp Topo-I inh 3, CCHF vOTU inh 9 and RecA splice inh -2.
For CCc1ccc(Nc2n[n+](-c3ccccc3)c(-c3c(Cl)cccc3Cl)s2)cc1 the results were Mtb betalactam 100, BioA inh -1, BJeLR viability 30, Yp Topo-I inh 3, CCHF vOTU inh 0, RecA splice inh 49* and GFP chromophore 16*.
Screening CC(C)Nc1nc(Cl)nc(N(C#N)CN2C(=O)c3ccccc3C2=O)n1 returned Mtb betalactam 6, BJeLR viability 31, Yp Topo-I inh -2, CCHF vOTU inh 24 and RecA splice inh 2.
`O=C1N[C@@H](Cc2ccccc2)C(=O)N2CCCC12` (stereo partly specified) gave BioA inh -1, Yp Topo-I inh 5 and CCHF vOTU inh 13.
Screening CC(=O)NCCn1c(SCc2ccccc2C)nc2ccccc2c1=O returned Mtb betalactam inconclusive, BioA inh 2, BJeLR viability 16, Yp Topo-I inh 6, CCHF vOTU inh -10, RecA splice inh 32* and GFP chromophore >38.
For CCc1[nH]nc2c1C(c1ccsc1)C(C#N)=C(N)O2 (stereo unspecified) the results were Mtb betalactam -14, BioA inh -1, BJeLR viability 1, Yp Topo-I inh 2, CCHF vOTU inh -9, RecA splice inh 77* and GFP chromophore 26*.
`O=C1C=C(O)c2c(O)cc(O)c(O)c2C1=O` gave Mtb betalactam 5, BioA inh 3, BJeLR viability -3, Yp Topo-I inh -2, CCHF vOTU inh 12 and RecA splice inh 17.
`COC(=O)[C@@]12C[C@@H](CC(=O)N3CCN(C(=O)C4CC4)CC3)C(=O)N(Cc3ccccc3)C1=CCC(C)(C)C2` gave CCHF vOTU inh 2.
Screening O=S(=O)(Cc1ccccc1)NCc1cccnc1 returned Mtb betalactam inconclusive, BioA inh 3, BJeLR viability 0, Yp Topo-I inh 4, CCHF vOTU inh -4 and RecA splice inh 0.
Screening O=C(C[C@H]1C[C@@H]2c3cc(NS(=O)(=O)c4ccc(F)cc4)ccc3O[C@@H]2[C@@H](CO)O1)NCc1ccncc1 returned BioA inh 0.
For C/C(CC(=O)Nc1ccc(Cl)cn1)=N\NC(=O)Cc1cccs1 the results were Mtb betalactam -2, BJeLR viability -4, Yp Topo-I inh -4, CCHF vOTU inh 0, RecA splice inh 62* and GFP chromophore 37*.
CCCc1[nH]nc2c1C(CCc1ccccc1)C(C#N)=C(N)O2 (stereo unspecified) was read as Mtb betalactam -5, BJeLR viability 0, Yp Topo-I inh 2, CCHF vOTU inh -5, RecA splice inh 55* and GFP chromophore 22*.
Screening O=C(C[C@@H]1C[C@@H]2c3cc(NS(=O)(=O)c4ccc(F)cc4)ccc3O[C@@H]2[C@H](CO)O1)NCC1CC1 returned BioA inh -2.
For O=C(COC(=O)c1ccco1)c1ccc2ccccc2c1 the results were Mtb betalactam 4, BioA inh -1, BJeLR viability 1, Yp Topo-I inh -1, CCHF vOTU inh -1 and RecA splice inh 8.
Screening CNc1cc(Cl)c2nonc2c1[N+](=O)[O-] returned BJeLR viability -12, Yp Topo-I inh 5, CCHF vOTU inh 20, RecA splice inh 86* and GFP chromophore 7.7*.
`CN1C(=O)/C(=C/c2ccc(-c3ccccc3[N+](=O)[O-])o2)SC1=Nc1ccc(Cl)c(C(=O)O)c1` gave Mtb betalactam 9, BioA inh 2, BJeLR viability 5, Yp Topo-I inh -12, CCHF vOTU inh 10, RecA splice inh 45* and GFP chromophore 23*.
CCOc1cc(C(c2c(C)[nH][nH]c2=O)c2c(C)[nH][nH]c2=O)cc(Br)c1OC was read as Mtb betalactam 10, BioA inh 0, BJeLR viability 4, Yp Topo-I inh 0, CCHF vOTU inh 0, RecA splice inh 93* and GFP chromophore 0.49*.
`O=C(O)CCCN1C(=O)/C(=C\C(Cl)=C\c2ccccc2)SC1=S` gave Mtb betalactam 1, BioA inh 1, BJeLR viability 1, Yp Topo-I inh 5, CCHF vOTU inh -13, RecA splice inh 46* and GFP chromophore >38.
`C[C@H]1CCCCO[C@@H](CN(C)C(=O)Nc2ccccc2)[C@@H](C)CN([C@@H](C)CO)C(=O)c2cc(N(C)C)ccc2O1` gave BioA inh -2.

Screens: PubChem BioAssay, several laboratories
